What all share (assay): NCI-60 one-dose screen, 48 h (100 = growth as untreated, 0 = no growth, -100 = all killed)
Holding throughout (conditions): 10 µM unless noted

Experiment [1] has as its system SK-MEL-2 melanoma.
The subject of experiment [2] is EKVX NSCLC.
The test system of experiment [3] is SN12C renal.
In experiment [4] the test system is UO-31 renal.
The test system of experiment [5] is TK-10 renal.
The subject of experiment [6] is ACHN renal.
Experiment [7] has as its system CAKI-1 renal.
Experiment [8] deals with A498 renal.
Experiment [9] concerns CCRF-CEM leukemia.
Experiment [10] has as its system MOLT-4 leukemia.
In experiment [11] the test system is RPMI-8226 leukemia.
In experiment [12] the test system is OVCAR-8 ovarian.
The subject of experiment [13] is OVCAR-5 ovarian.
Experiment [14] has as its system OVCAR-4 ovarian.
The subject of experiment [15] is SK-OV-3 ovarian.
Experiment [16] concerns IGROV1 ovarian.
Experiment [17] concerns OVCAR-3 ovarian.
For experiment [18], the system named is HS 578T breast.
Experiment [19] relates to NCI/ADR-RES ovarian.

The panel holds about 83,000 compounds, 20% with a hit somewhere; the sample as a whole holds those more often.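 Results are percent growth after 48 hours of single-concentration exposure. 100 means growth as in untreated cells, lower positive values show inhibition; negative values down to -100 show cell death.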 Values without a mark were called inactive. Calls of active or inactive are those of the source. How the source made its calls: active means growth percent below 10; inactive means the rest.

Data on eight compounds can be found in PubChem BioAssay (NCI).

Turning to `CCc1ccccc1-n1c(-c2ccc(Cl)cc2)cc(-c2ccc(OC)cc2)c(C#N)c1=O`, the growth in [1] was 91.5%; in [2], 96.1%; in [3] it was 99.4%; in experiment [4], 81.5%; in [5], 136%; in experiment [6] it was 114%. The growth in [7] is 99.8%; in [8], 110%; in experiment [9], -41.4% (active); in [10], 103%; in experiment [11] it was 78.5%; in experiment [12], 102%. In addition, the growth in experiment [13] is 94.7%; in [14], 90%; in [15], 103%; in [16], 80%; in experiment [17], 100%; in experiment [18], 98.7%. The growth in [19] is 95.1%.

Regarding `COc1ccc(/C=C/c2c(C(=O)/C=C/c3cccs3)c(C)nc3ccccc23)cc1`, the growth in experiment [1] was 89.6%; in experiment [2], 84.8%; in [3] it was 79.1%; in [4], 56.4%; in [5], 116%; in [6], 82.2%. Also, the growth in [7] is 57.2%; in experiment [8], 53.3%; in experiment [9], 64.5%; in experiment [10], 60.1%; in experiment [11], 56.6%; in experiment [12], 77%. Further, the growth in experiment [13] is 97%; in [14], 68.7%; in experiment [15] it was 79.7%; in [16] it was 46%; in experiment [17] it was 83.6%; in experiment [18] it was 84.1%. In addition, in [19], the growth was 74.1%.

Take `Cc1c(C(=O)NC(Cc2ccccc2)C(O)C(=O)NCc2ccc(F)cc2)[nH]c2ccccc2c1=O` (configuration not stated): the growth was 108% in [1]; 104% in experiment [2]; 107% in experiment [3]; 94% in experiment [4]; 102% in experiment [5]; 107% in [6]. In addition, the growth in [7] is 102%; in experiment [8], 107%; in experiment [9], 109%; in [10], 93.6%; in experiment [11], 105%; in experiment [12] it was 103%. Besides, the growth in experiment [13] is 91%; in [14], 107%; in [15] it was 104%; in [16], 103%; in experiment [17] it was 114%; in [18], 99%. Also, the growth in experiment [19] is 107%.

Turning to `CCN(CC)CCCC(C)Nc1c2ccc(Cl)cc2nc2ccc(O)cc12` (configuration not stated), the growth in experiment [1] was 52.6%; in [2], 48.6%; in [3], 30.8%; in experiment [4], 34.4%; in experiment [5], 55%; in experiment [6], 24.2%. The growth in experiment [7] was 70.9%; in experiment [8], 90.7%; in experiment [9] it was 48.3%; in [10] it was 7.11% (active); in experiment [11], 21.8%; in experiment [12], 30.1%. Besides, the growth was 74.3% in [13]; 24.6% in experiment [14]; 58.1% in experiment [15]; 53.8% in experiment [16]; 54.8% in [17]; 58% in experiment [18]. Besides, in experiment [19], the growth was 77.3%.

Regarding `Cc1cc(=O)[nH]c(N=Nc2c(O)[nH]c3ccccc23)n1`, the growth in experiment [1] is 103%; in experiment [2], 111%; in experiment [3], 102%; in [4] it was 84.9%; in experiment [5] it was 112%; in [6], 101%. The growth in [7] was 96.1%; in experiment [8], 127%; in experiment [9], 94.6%; in experiment [10], 109%; in experiment [11] it was 105%; in experiment [12], 104%. The growth in experiment [13] was 105%; in experiment [14], 118%; in [15], 112%; in [16], 92.8%; in experiment [17], 112%; in experiment [18], 122%. For the same compound, the growth in [19] is 108%.

On to `COc1ccc(-c2cc(-c3cc(OC)c(OC)c(OC)c3)c(C#N)c(N3CCOCC3)n2)cc1O`, for which the growth in experiment [1] was 68.2%; in experiment [2] it was 59.8%; in experiment [3], 60.1%; in experiment [4], 56.8%; in experiment [5], 73.3%; in experiment [6], 66.7%. Besides, the growth in experiment [7] was 51.5%; in experiment [8] it was 74.8%; in [9], 42.8%; in experiment [10] it was 55.4%; in experiment [11], -23.8% (active); in experiment [12], 56.3%. Also, the growth in [13] is 20.5%; in [14] it was 89.6%; in experiment [15] it was 81.2%; in experiment [16], 59.3%; in experiment [17], 27.4%; in experiment [18], 41.7%. In addition, the growth in [19] was -51.5% (active).

Turning to `Cc1ccc(-c2cc(-c3cccnc3)[nH]c(=O)c2C#N)cc1`, the growth in experiment [1] is 120%; in experiment [2], 101%; in [3], 104%; in experiment [4] it was 84.1%; in [5] it was 116%; in experiment [6], 103%. In addition, the growth was 87% in experiment [7]; 82.4% in experiment [8]; 101% in [9]; 115% in experiment [10]; 101% in experiment [11]; 103% in [12]. In addition, the growth in experiment [13] was 107%; in experiment [14], 103%; in experiment [15], 114%; in experiment [16], 106%; in [17], 106%; in experiment [18], 102%. Also, the growth in experiment [19] is 105%.

Turning to `NC[C@H](O)c1ccc(O)c(O)c1`, the growth in experiment [1] is 110%; in [2], 113%; in [3], 85.4%; in [4], 103%; in [5], 97.7%; in experiment [6], 90.1%. Besides, the growth in [7] is 109%; in experiment [8], 112%; in experiment [9], -46.2% (active); in experiment [10], 115%; in [11], 104%; in [12] it was 96.3%. Besides, the growth in [13] was 84.4%; in experiment [14], 123%; in experiment [15], 102%; in experiment [16] it was 118%; in experiment [17], 108%; in experiment [18], 113%. For the same compound, the growth in experiment [19] was 92.1%.
